We go through 35 compounds from PubChem BioAssay (EPA / NIEHS).

The structures appear in SMILES notation. Calls of active or inactive are those of the source. The calls were made as follows: active = hit-call score of the fitted dose curve at least 0.9, where 1 is the maximum; inactive = score below 0.9.

The first experiment in a line: CCTE_Harrill_HTTr_Viability_MCF7: CCTE's 6-hour Cell Viability Assessment for the High-Throughput Transcriptomics (HTTr) Platform, in MCF-7 cells cultured in DMEM + 10% fetal bovine serum, Harrill Lab (AID 2284010). The method in brief: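 Viability measured through PI dye exclusion by high-content imaging at 6 h post-dosing.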
`CCC(CC)Nc1c([N+](=O)[O-])cc(C)c(C)c1[N+](=O)[O-]`: the outcome was inactive.
On the same count and under the same terms, with `CSc1nc(NC(C)C)nc(NC(C)C)n1` the entry was “inactive”; with `CCc1cccc(C)c1N(C(=O)CCl)C(C)COC` (stereo not given), “inactive”.
The same measure, in the same setting: with `CC(C)=CC1C(C(=O)OCN2C(=O)C3=C(CCCC3)C2=O)C1(C)C` (stereo not given) the entry was “inactive”; with `CCc1cnc(C2=NC(C)(C(C)C)C(=O)N2)c(C(=O)O)c1` (stereo not given), “inactive”; with `Nc1c(Cl)cc([N+](=O)[O-])cc1Cl`, “inactive”.
Take `COP(=O)(OC)C(O)C(Cl)(Cl)Cl` (stereo not given): the outcome was inactive.
The same measure, in the same setting: with `CNC(=O)Oc1cccc2c1OC(C)(C)O2` the entry was “inactive”.
Same read-out and setting: then `CCCOCC(=Nc1ccc(Cl)cc1C(F)(F)F)n1ccnc1`, with “inactive”.
The term AC50 denotes the midpoint of the concentration-response curve, whichever way the signal moves. Take `CC[C@H](C)[C@H]1O[C@]2(C=C[C@@H]1C)C[C@@H]1C[C@@H](C/C=C(\C)[C@@H](O[C@H]3C[C@H](OC)[C@@H](O[C@H]4C[C@H](OC)[C@@H](NC)[C@H](C)O4)[C@H](C)O3)[C@@H](C)/C=C/C=C3\CO[C@@H]4[C@H](O)C(C)=C[C@@H](C(=O)O1)[C@]34O)O2`: the concentration at half-maximal activity (AC50) was 50 µM (active).
For the compound `CNc1cnn(-c2cccc(C(F)(F)F)c2)c(=O)c1Cl`, the result was inactive.
Still for that read-out and setting: then `CC(C1CC1)C(O)(Cn1cncn1)c1ccc(Cl)cc1` (stereo not given), with “inactive”.
Same read-out and setting: with `CC1=NNC(=O)N(/N=C/c2cccnc2)C1` the entry was “inactive”.
With `Cc1cc(C2CC2)nc(Nc2ccccc2)n1`, the outcome was inactive.
On to `CCOC(=O)COc1cc(-c2nn(C)c(OC(F)F)c2Cl)c(F)cc1Cl`, for which the outcome was inactive.
On to `O=c1ccc(=O)[nH][nH]1`, for which the result was inactive.
Still for that read-out and setting: with `CC(=NC#N)N(C)Cc1ccc(Cl)nc1` the entry was “inactive”.
In the case of `CCOP(=S)(OCC)Oc1ccc2c(C)c(Cl)c(=O)oc2c1`, the result was inactive.
For the compound `CN(C)C(=O)Nc1cccc(C(F)(F)F)c1`, the outcome was inactive.
The same measure, in the same setting: then `CCNc1nc(Cl)nc(NC(C)(C)C#N)n1`, with “inactive”.
Still for that read-out and setting: with `CNC(=O)ON=C(C)SC` the entry was “inactive”; with `C[N+]1(C)CCCCC1`, “inactive”.
For `CSc1nnc(C(C)(C)C)c(=O)n1N`, the outcome was inactive.
Same read-out and setting: with `CCCCOC(=O)c1ccccc1C(=O)O` the entry was “inactive”; with `COP(=O)(NC(C)=O)SC` (stereo not given), “inactive”.
The same measure, in the same setting: with `COc1cccc(C(=O)NN(C(=O)c2cc(C)cc(C)c2)C(C)(C)C)c1C` the entry was “inactive”.
For `CN(C)[C@@H]1C(=O)C(C(N)=O)=C(O)[C@@]2(O)C(=O)C3=C(O)c4c(O)cccc4[C@@](C)(O)[C@H]3[C@H](O)[C@@H]12`, the outcome was inactive.
The same measure, in the same setting: then `CCc1cccc(CC)c1N(COC)C(=O)CCl`, with “inactive”; and `C[Si](Cn1cncn1)(c1ccc(F)cc1)c1ccc(F)cc1`, with “inactive”.
Turning to `CCCOc1nn(C(=O)NS(=O)(=O)c2ccccc2C(=O)OC)c(=O)n1C`, the result was inactive.
On the same count and under the same terms, then `C=C(C)[C@H]1Cc2c(ccc3c2O[C@@H]2COc4cc(OC)c(OC)cc4[C@@H]2C3=O)O1`, with “inactive”; and `FC(F)C(F)(F)OCC(Cn1cncn1)c1ccc(Cl)cc1Cl` (stereo not given), with “inactive”.
Consider `O=[N+]([O-])c1cc(C(F)(F)F)c(Cl)c([N+](=O)[O-])c1Nc1ncc(C(F)(F)F)cc1Cl`, for which the half-maximal activity concentration (AC50) was 21.5 µM (active).
With `Cc1nn(-c2cc(NS(C)(=O)=O)c(Cl)cc2Cl)c(=O)n1C(F)F`, the result was inactive.
Take `CCCCN(CC)c1c([N+](=O)[O-])cc(C(F)(F)F)cc1[N+](=O)[O-]`: the outcome was inactive.

The next experiment is described as follows: CCTE_Harrill_HTTr_Apoptosis_MCF7: CCTE's 6-hour Apoptosis Assessment for the High-Throughput Transcriptomics (HTTr) Platform, in MCF-7 cells cultured in DMEM + 10% fetal bovine serum, Harrill Lab (AID 2284011). The method in brief: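 MCF-7 (DMEM + 10% FBS), 384-well; 8-pt dilution series, 6 h chemical exposure; caspase-3/7 activation via CellEvent Caspase 3/7 Green, HCI; bidirectional fit vs DMSO.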
Turning to `CCC(CC)Nc1c([N+](=O)[O-])cc(C)c(C)c1[N+](=O)[O-]`, the outcome was inactive.
On the same count and under the same terms, then `CSc1nc(NC(C)C)nc(NC(C)C)n1`, with “inactive”; and `CCc1cccc(C)c1N(C(=O)CCl)C(C)COC` (stereo not given), with “inactive”.
Still for that read-out and setting: then `CC(C)=CC1C(C(=O)OCN2C(=O)C3=C(CCCC3)C2=O)C1(C)C` (stereo not given), with “inactive”; and `CCc1cnc(C2=NC(C)(C(C)C)C(=O)N2)c(C(=O)O)c1` (stereo not given), with “inactive”; and `Nc1c(Cl)cc([N+](=O)[O-])cc1Cl`, with “inactive”.
Same read-out and setting: then `COP(=O)(OC)C(O)C(Cl)(Cl)Cl` (stereo not given), with “inactive”; and `CNC(=O)Oc1cccc2c1OC(C)(C)O2`, with “inactive”.
As for `CCCOCC(=Nc1ccc(Cl)cc1C(F)(F)F)n1ccnc1`, the outcome was inactive.
As for `CC[C@H](C)[C@H]1O[C@]2(C=C[C@@H]1C)C[C@@H]1C[C@@H](C/C=C(\C)[C@@H](O[C@H]3C[C@H](OC)[C@@H](O[C@H]4C[C@H](OC)[C@@H](NC)[C@H](C)O4)[C@H](C)O3)[C@@H](C)/C=C/C=C3\CO[C@@H]4[C@H](O)C(C)=C[C@@H](C(=O)O1)[C@]34O)O2`, the outcome was inactive.
In the case of `CNc1cnn(-c2cccc(C(F)(F)F)c2)c(=O)c1Cl`, the outcome was inactive.
On the same count and under the same terms, then `CC(C1CC1)C(O)(Cn1cncn1)c1ccc(Cl)cc1` (stereo not given), with “inactive”; and `CC1=NNC(=O)N(/N=C/c2cccnc2)C1`, with “inactive”; and `Cc1cc(C2CC2)nc(Nc2ccccc2)n1`, with “inactive”.
In the case of `CCOC(=O)COc1cc(-c2nn(C)c(OC(F)F)c2Cl)c(F)cc1Cl`, the outcome was inactive.
For the compound `O=c1ccc(=O)[nH][nH]1`, the result was inactive.
With `CC(=NC#N)N(C)Cc1ccc(Cl)nc1`, the outcome was inactive.
Regarding `CCOP(=S)(OCC)Oc1ccc2c(C)c(Cl)c(=O)oc2c1`, the outcome was inactive.
Still for that read-out and setting: then `CN(C)C(=O)Nc1cccc(C(F)(F)F)c1`, with “inactive”; and `CCNc1nc(Cl)nc(NC(C)(C)C#N)n1`, with “inactive”; and `CNC(=O)ON=C(C)SC`, with “inactive”.
In the case of `C[N+]1(C)CCCCC1`, the result was inactive.
Still for that read-out and setting: then `CSc1nnc(C(C)(C)C)c(=O)n1N`, with “inactive”; and `CCCCOC(=O)c1ccccc1C(=O)O`, with “inactive”.
With `COP(=O)(NC(C)=O)SC` (stereo not given), the result was inactive.
For the compound `COc1cccc(C(=O)NN(C(=O)c2cc(C)cc(C)c2)C(C)(C)C)c1C`, the result was inactive.
Turning to `CN(C)[C@@H]1C(=O)C(C(N)=O)=C(O)[C@@]2(O)C(=O)C3=C(O)c4c(O)cccc4[C@@](C)(O)[C@H]3[C@H](O)[C@@H]12`, the result was inactive.
The same measure, in the same setting: with `CCc1cccc(CC)c1N(COC)C(=O)CCl` the entry was “inactive”; with `C[Si](Cn1cncn1)(c1ccc(F)cc1)c1ccc(F)cc1`, “inactive”; with `CCCOc1nn(C(=O)NS(=O)(=O)c2ccccc2C(=O)OC)c(=O)n1C`, “inactive”.
On the same count and under the same terms, then `C=C(C)[C@H]1Cc2c(ccc3c2O[C@@H]2COc4cc(OC)c(OC)cc4[C@@H]2C3=O)O1`, with “inactive”; and `FC(F)C(F)(F)OCC(Cn1cncn1)c1ccc(Cl)cc1Cl` (stereo not given), with “inactive”; and `O=[N+]([O-])c1cc(C(F)(F)F)c(Cl)c([N+](=O)[O-])c1Nc1ncc(C(F)(F)F)cc1Cl`, with “inactive”.
On the same count and under the same terms, then `Cc1nn(-c2cc(NS(C)(=O)=O)c(Cl)cc2Cl)c(=O)n1C(F)F`, with “inactive”; and `CCCCN(CC)c1c([N+](=O)[O-])cc(C(F)(F)F)cc1[N+](=O)[O-]`, with “inactive”.
